# An excerpt weighted towards active compounds, which were near 5.1% of everything screened.
# KCC2 mod: KCC2 cotransporter modulators, thallium flux, primary screen, cell-based, HEK293 KCC2, FluoZin-2 fluorescence, MLSMR | KCC2 cells, thallium flux FluoZin-2 fluorescence | B-score of Tl+ flux slope (higher = more flux/activation; lower = inhibition) at 10 µM | 2.2% of 190,000 active | AID 1456, 2008;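 active means thallium flux slope and its plate-corrected score both differing from the plate sample mean at a set confidence after two filtering rounds, in either direction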;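 further: slope of fluorescence scaled to starting intensity during 10 to 20 s after thallium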
# S1P4 agonist: S1P4 receptor agonists, primary screen, cell-based | AID 1509, 2009 | 0.35% of 220,000 active | S1P4-expressing cell line, agonist reporter assay | activation, % at 4.98 µM | Sphingosine 1-phosphate receptor 4 (Homo sapiens), O95977; in the data active means activation above about 11%;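 further: 0% = DMSO vehicle and 100% = reference agonist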
# ROMK mod: ROMK potassium channel modulators, primary screen, cell-based, thallium flux, MLSMR library. Tet-inducible ROMK, thallium flux fluorescence; actives lie on both sides. B-score at 10 µM. 2% of 130,000 active. ATP-sensitive inward rectifier potassium channel 1 (Homo sapiens), P48048;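 active means signal ratio slope over the read window, or its plate-corrected B-score, at least 3 SD from the plate mean, either direction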;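 further: B-score of the F/F0 ratio slope over 7 to 12 s after thallium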
# S1P3 antag: S1P3 receptor antagonists, primary screen, cell-based; Sphingosine 1-phosphate receptor 3 (Homo sapiens), Q99500; CHO S1P3 NFAT-BLA reporter, FRET fluorescence, antagonist mode; inhibition, % at 4.98 µM; 0.27% of 170,000 active;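 active means inhibition above the plate cutoff, the mean inhibition of test wells on that plate plus 3 SD, cut at about 28% in these data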;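 further: cells challenged with S1P at its EC80 of 0.8 µM; blue over green emission ratio from cleaved BLA substrate after 4 h stimulation; 0% = S1P-stimulated wells and 100% = unstimulated DMSO-only wells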
# RAM network inh: inhibitors of the yeast RAM network, primary screen, dse1pr::URA3 reporter, 5-FOA selection; AID 868, 2007; S. cerevisiae dse1pr::URA3 reporter, 5-FOA growth OD615, 2 d; analog-sensitive cbk1-as2 kinase mutant strain; 1.8% of 190,000 active; inhibition, % at 50 µM;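 active means inhibition above a set limit, 3 SD over mean compound inhibition, cut at about 8.4% in these data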;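 further: 0% = DMSO-only wells with no growth and 100% = 10 µM 1-NA-PP1 full growth; inhibition rescues growth on 5-FOA so higher OD means more RAM inhibition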
# S1P4 antag: S1P4 receptor antagonists, primary screen, cell-based; Sphingosine 1-phosphate receptor 4 (Homo sapiens), O95977; S1P4-expressing cells, antagonist mode, reporter read-out; inhibition, % at 4.98 µM; 0.26% of 220,000 active; AID 1510, 2009; in the data active means inhibition above about 29%;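 further: 0% = wells stimulated with agonist and 100% = vehicle wells without agonist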
# KCC2 sec1: KCC2 modulators in sodium-free buffer, confirmation, cell-based, HEK293 KCC2, thallium flux, secondary assay; shares compounds with KCC2 mod; FluoZin2 fluorescence; hits give high values; normalised thallium flux (F/F0 slope) at 10 µM; 15% of 3,700 active; AID 1713, 2009;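 active means thallium flux slope above the same plate's solvent-only control mean plus 3 SD; inconclusive means the two replicate wells disagree; inactive means no significant difference from solvent-only control wells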
# KCC2 bumet counter: thallium flux persisting under bumetanide in KCC2 cells, confirmation, counter-screen for KCC2 modulator project, cell-based, HEK293 KCC2, FluoZin2, secondary assay 3. shares compounds with KCC2 mod. HEK293-KCC2 + bumetanide/ouabain; hits give high values. normalized thallium flux at 10 µM. 49% of 3,700 active;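 active means thallium entry rate above the same plate's blocked-transporter control wells by more than 3 SD; inconclusive means the two repeat wells disagree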;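 further: raw slope of fluorescence over initial fluorescence between 10 and 20 s after thallium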
# KCC2 sec2: KCC2 modulators without ouabain present, confirmation, cell-based, HEK293 KCC2, thallium flux, FluoZin2, secondary assay 2; shares compounds with KCC2 mod; thallium flux FluoZin2 fluorescence; actives lie on both sides; F/F0 rise rate, 10–20 s post-thallium; normalized thallium flux at 10 µM; 23% of 3,700 active;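 active means thallium flux slope more than 3 SD above or below the plate's solvent-only control mean, mostly below; inconclusive means the two repeat wells disagreed; inactive means no significant shift from solvent-only controls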;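 further: raw slope with 0.1% DMSO as baseline and bumetanide as block control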
# HEK293 Tl flux: thallium flux modulation in parental HEK cells, confirmation, counter-screen for KCC2 modulator project, cell-based, counterscreen 1. AID 1716, 2009. shares compounds with KCC2 mod. 46% of 3,700 active. thallium flux rate (normalised fluorescence) at 10 µM. HEK293 parental cells, thallium flux FluoZin2, ouabain; baseline-ratio fluorescence slope, 10–20 s after thallium;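 active means thallium flux rate significantly above the same plate's solvent-only control wells, beyond their mean plus 3 SD; inconclusive means the two replicate wells gave conflicting results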
# KCC2 retest ouab: KCC2 inhibitors and activators, ouabain retest, confirmation, HEK-KCC2 cells; shares compounds with KCC2 mod; HEK293-KCC2, thallium flux FluoZin2 fluorescence; bidirectional: low = inhibitor, high = activator; raw Tl+ flux slope (below DMSO = inhibition, above = activation) at 10 µM; 48% of 3,700 active; AID 1717, 2009;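 active means thallium flux slope beyond 3 SD from same-plate DMSO control mean in most replicates, usually higher, sometimes lower; inconclusive means repeat tests gave conflicting results; inactive means no significant difference from controls in most replicates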;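 further: slope of initial-normalized fluorescence between seconds 10 and 20 after thallium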
# HEK293 Tl flux2: native HEK Tl+ uptake effects, second counter-screen – HEK cells, counterscreen 2, counter-screen for KCC2 modulator project, confirmation. shares compounds with KCC2 mod. HEK293 parental, thallium flux FluoZin-2 fluorescence slope. thallium flux slope at 10 µM. 33% of 3,700 active. AID 1718, 2009;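 active means thallium flux slope above the same plate's solvent-control mean plus 3 SD in both duplicate wells; inconclusive means duplicate wells that disagreed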;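 further: run without ouabain in cells lacking the KCC2 cotransporter; slope of fluorescence scaled to its starting value between 10 and 20 s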
# An asterisk follows results filed as active; ? = inconclusive; · = no result given.
SMILES,KCC2 mod,S1P4 agonist,ROMK mod,S1P3 antag,RAM network inh,S1P4 antag,KCC2 sec1,KCC2 bumet counter,KCC2 sec2,HEK293 Tl flux,KCC2 retest ouab,HEK293 Tl flux2
O=C(N/N=C/c1ccc2c(c1)OCO2)c1ccc2ccccc2n1,4.9*,-2,1.4,-17,1,1,0.017,0.018*,0.032,0.012*,0.02*,0.016*
COc1cc(C(=O)OCCNC(=O)c2ccncc2)cc(OC)c1OC,-0.35,0,·,2,-1,-26,·,·,·,·,·,·
Cc1ccnc(NC(=S)NC(=O)c2cncc(Br)c2)c1,8.5*,-1,-0.11,-7,6,1,0.0068,0.019*,0.032,0.015*,?,0.014*
O=C(CCc1c[nH]c2ccccc12)NCc1ccc2c(c1)OCO2,0.21,-1,·,·,1,-2,·,·,·,·,·,·
CC(c1nccs1)N(C)c1nc2nonc2nc1NC1CC1 (stereo unspecified),-0.15,1,-0.55,-17,0,-16,·,·,·,·,·,·
CCCCNC(=O)C(=O)N/N=C/c1ccc(OCC(=O)Nc2cccc(OC)c2)c(OC)c1,-0.7,2,-0.54,4,1,3,·,·,·,·,·,·
N#C/C(=C(/O)COc1ccc(Cl)cc1)c1nc2ccccc2s1,-3.7*,0,0.044,-5,4,-5,0.007,?,0.023*,0.0077,?,0.011
CCOC(=O)C1CCCN(C(=O)COc2ccc(N(C)S(=O)(=O)c3ccc(F)cc3)cc2)C1 (stereo unspecified),-0.57,2,-0.95,-14,1,-1,·,·,·,·,·,·
Cc1ccc(S(=O)(=O)N2CCN(C(=O)Cn3nc(C(=O)O)c4ccccc4c3=O)CC2)cc1,-0.79,1,·,-11,·,-4,·,·,·,·,·,·
CC(C)(C)c1cc(CCC(=O)NNC(=S)NC(=O)c2ccccc2)cc(C(C)(C)C)c1O,54*,1,0.83,-5,3,4,0.033*,0.11*,0.036,0.091*,0.082*,0.02*
COC(=O)c1cc(Sc2cccc(Cl)c2Cl)ccn1,-2.9*,2,-1.2,-12,-1,-17,0.0069,0.0044,?,0.0061*,0.014*,0.01
Cc1nnc(-c2ccc(Oc3ccc(Br)cc3)c([N+](=O)[O-])c2)o1,0.086,2,-0.16,9,3,-17,·,·,·,·,·,·
Cc1cc(C(=O)NN=C2CCCCCC2)c(C)o1,-0.12,-1,·,-7,·,0,·,·,·,·,·,·
O=C(c1cc(-c2ccncc2)nc2ccccc12)N1CCN(S(=O)(=O)/C=C/c2ccccc2)CC1,0.72,-1,·,·,-1,7,·,·,·,·,·,·
O=C(NC1CCN(C(=S)NCCc2ccccc2)CC1)C1CCCCC1,0.014,1,-2.1,3,4,-10,·,·,·,·,·,·
Oc1c(N=NC(=S)Nc2ccccc2F)c2ccccc2n1Cc1ccccc1F,11*,-1,-0.12,-17,4,2,0.0055,0.034*,0.034,0.012*,0.025*,?
Cc1cc(C(=O)OCC(=O)Nc2cccc(S(=O)(=O)N(C)C)c2)c2ccccc2n1,-2.9*,1,0.071,-6,1,-11,0.0089,0.006,0.03,0.0057*,0.019,0.0093
Clc1cccc2sc(N3CCCCC3)nc12,0.11,0,·,2,2,-13,·,·,·,·,·,·
Cc1ccc(C2N(c3ccccc3)C(=S)N3CCCN23)cc1 (stereo unspecified),·,4,2.4,·,2,10,0.0083,0.0049,0.034,0.0037,0.02,0.011
COC(=O)c1sc(-c2ccc(Cl)cc2)cc1NC(=O)/C=C/C(=O)O,-4.1*,1,1.2,-12,·,12,0.0095,0.008*,0.03,0.0075,0.014*,0.012
CN(C)/C=C/C(=O)C(F)(F)F,0.43,2,-0.7,-9,1,2,·,·,·,·,·,·
CCOC(=O)C1=C(C)NC(=O)NC1c1ccc(NC(C)=O)cc1 (stereo unspecified),-0.026,5,·,-23,1,4,·,·,·,·,·,·
COc1cc2c(cc1OC)C(C)N(C(=S)NC(=O)c1ccccc1)CC2 (stereo unspecified),21*,0,·,-4,-1,-4,?,0.062*,0.043*,0.041*,0.049*,0.029*
Cc1ccc(-n2cc(-c3ccc([N+](=O)[O-])cc3)[nH]c2=S)c(C)c1,26*,1,0.91,0,2,-35,?,0.099*,0.077*,0.086*,0.081*,0.055*
c1ccc(-c2csc(Cc3nnc4n3CCCCC4)n2)cc1,-1.8,0,·,·,0,-18,0.0061,0.0056,0.027,0.0065,0.014*,0.0096
O=C(NC(=S)N1CCCCC1)c1csc([N+](=O)[O-])c1,24*,0,·,2,·,8,0.022*,0.032*,0.035,0.017*,?,0.013*
CCCCCCC(=O)Nc1ccc(Br)cn1,-1.9,-1,·,18,·,1,·,·,·,·,·,·
COCc1cc(N2CCCC2)nc(-c2ccccc2)n1,-3.5*,-1,-0.38,-15,3,27,0.0066,0.0042,0.028,0.0067,0.018,0.0096
